From PubChem BioAssay (NCATS)
Results filed as inconclusive are left out. A number with no mark means an inactive call. Activity calls are given as the source filed them. Calls follow the shape of the dose curve; as a rule, active = well fitted cell-killing curve with a large enough effect; inconclusive = small, poorly fitted or top-dose-only effect, or effect the other way; inactive = no such curve, though single readings can be large or run the other way.

Columns and labels:
[1] = Quantitative High-Throughput drug screen in 47 multiple myeloma cell lines against the NCATS MIPE library collection: MM1R_ATCC cell viability assay (AID 1918981); also: nearly all actives have a fitted effect of over 35% in size
Procedure, shortened: (§1)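 Myeloma cells (500/well) treated with MIPE 4.0 compounds for 48 h at 37 °C, 5% CO2. Viability read as ATP via CellTiter-Glo luminescence after 5 min at RT; DMSO-only wells = 100%, media-only = 0% viability.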

[2] = Quantitative High-Throughput drug screen in 47 multiple myeloma cell lines against the NCATS MIPE library collection: KMS28PE_JCRB cell viability assay (AID 1918983); also: nearly all actives have a fitted effect of over 35% in size
Procedure, shortened: as §1

[3] = Quantitative High-Throughput drug screen in 47 multiple myeloma cell lines against the NCATS MIPE library collection: L363_DSMZ cell viability assay (AID 1918984); details: L363 myeloma viability, CellTiter-Glo ATP luminescence, 48 h; viability (% of control): at 45.8 µM (top of the series); also: nearly all actives have a fitted effect of over 40% in size
Procedure, shortened: as §1

[4] = Quantitative High-Throughput drug screen in 47 multiple myeloma cell lines against the NCATS MIPE library collection: KMS34_JCRB cell viability assay (AID 1918985); also: nearly all actives have a fitted effect of over 40% in size
Procedure, shortened: as §1

[5] = Quantitative High-Throughput drug screen in 47 multiple myeloma cell lines against the NCATS MIPE library collection: OCIMY5_PLB cell viability assay (AID 1918988); also: nearly all actives have a fitted effect of over 65% in size
Procedure, shortened: as §1

[6] = Quantitative High-Throughput drug screen in 47 multiple myeloma cell lines against the NCATS MIPE library collection: SKMM1_PLB cell viability assay (AID 1919863); details: SKMM1 myeloma viability, CellTiter-Glo ATP, 48 h; viability: hits give low values; also: nearly all actives have a fitted effect of over 35% in size
Procedure, shortened: as §1

[7] = Quantitative High-Throughput drug screen in 47 multiple myeloma cell lines against the NCATS MIPE library collection: U266_ATCC cell viability assay (AID 1919864); also: nearly all actives have a fitted effect of over 35% in size
Procedure, shortened: as §1

[8] = Quantitative High-Throughput drug screen in 47 multiple myeloma cell lines against the NCATS MIPE library collection: XG6_PLB cell viability assay (AID 1919865); also: nearly all actives have a fitted effect of over 40% in size
Procedure, shortened: as §1

[9] = Quantitative High-Throughput drug screen in 47 multiple myeloma cell lines against the NCATS MIPE library collection: XG1_PLB cell viability assay (AID 1919866); also: nearly all actives have a fitted effect of over 35% in size
Procedure, shortened: as §1

[10] = Quantitative High-Throughput drug screen in 47 multiple myeloma cell lines against the NCATS MIPE library collection: VP6_DJ cell viability assay (AID 1919867); also: nearly all actives have a fitted effect of over 40% in size
Procedure, shortened: as §1

[11] = Quantitative High-Throughput drug screen in 47 multiple myeloma cell lines against the NCATS MIPE library collection: UTMC2_PLB cell viability assay (AID 1919868); details: CellTiter-Glo ATP luminescence, 48 h; viability (% of DMSO control): at 45.8 µM (top of the series); also: nearly all actives have a fitted effect of over 55% in size
Procedure, shortened: as §1

[12] = Quantitative High-Throughput drug screen in 47 multiple myeloma cell lines against the NCATS MIPE library collection: PE2_PLB cell viability assay (AID 1919869); also: nearly all actives have a fitted effect of over 35% in size
Procedure, shortened: as §1

[13] = Quantitative High-Throughput drug screen in 47 multiple myeloma cell lines against the NCATS MIPE library collection: PCM6_Riken cell viability assay (AID 1919870); also: nearly all actives have a fitted effect of over 30% in size
Procedure, shortened: as §1

[14] = Quantitative High-Throughput drug screen in 47 multiple myeloma cell lines against the NCATS MIPE library collection: RPMI8226_ATCC cell viability assay (AID 1919871); also: nearly all actives have a fitted effect of over 30% in size
Procedure, shortened: as §1

[15] = Quantitative High-Throughput drug screen in 47 multiple myeloma cell lines against the NCATS MIPE library collection: OPM2_DSMZ cell viability assay (AID 1919872); also: nearly all actives have a fitted effect of over 30% in size
Procedure, shortened: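 qHTS of the MIPE 4.0 collection: 500 myeloma cells/well, 48 h drug exposure at 37C in 5% CO2, then CellTiter-Glo for 5 min at room temperature before luminescence reading.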

[16] = Quantitative High-Throughput drug screen in 47 multiple myeloma cell lines against the NCATS MIPE library collection: KMS11_JCRBsus cell viability assay (AID 1919873); also: nearly all actives have a fitted effect of over 50% in size
Procedure, shortened: as §1

[17] = Quantitative High-Throughput drug screen in 47 multiple myeloma cell lines against the NCATS MIPE library collection: KMS28BM_JCRB cell viability assay (AID 1919874); also: nearly all actives have a fitted effect of over 35% in size
Procedure, shortened: as §1

[18] = Quantitative High-Throughput drug screen in 47 multiple myeloma cell lines against the NCATS MIPE library collection: OPM1_PLB cell viability assay (AID 1918989); also: nearly all actives have a fitted effect of over 40% in size
Procedure, shortened: as §1

[19] = Quantitative High-Throughput drug screen in 47 multiple myeloma cell lines against the NCATS MIPE library collection: OCIMY7_PLB cell viability assay (AID 1918987); details: OCI-MY7 myeloma viability, CellTiter-Glo ATP, 48 h; viability (% of DMSO): at 45.8 µM (top of the series); also: nearly all actives have a fitted effect of over 65% in size
Procedure, shortened: as §1
Potency is read from the fitted curve at half-maximal effect.

C[C@@H]1O[C@@H](O[C@H]2CC[C@@]3(C)[C@H](CC[C@@H]4[C@H]3C[C@@H](O)[C@]3(C)[C@@H](C5=CC(=O)OC5)CC[C@]43O)C2)C[C@H](O)[C@@H]1O[C@H]1C[C@H](O)[C@H](O[C@H]2C[C@H](O)[C@@H](O)[C@@H](C)O2)[C@H](C)O1 (stereo in doubt)
Potency [1]: 0.27 µM (active)
Potency [2]: 0.152 µM (active)
Potency [3]: 0.171 µM (active)
Potency [4]: 340 nM (active)
Potency [5]: 0.136 µM (active)
Potency [6]: 0.303 µM (active)
Potency [7]: 0.121 µM (active)
Potency [8]: 0.152 µM (active)
Potency [9]: 0.0605 µM (active)
Potency [10]: 0.136 µM (active)
Potency [11]: 0.0959 µM (active)
Potency [12]: 215 nM (active)
Potency [13]: 0.108 µM (active)
Potency [14]: 0.215 µM (active)
Potency [15]: 0.121 µM (active)
Potency [16]: 0.191 µM (active)
Potency [17]: 0.0959 µM (active)

C[C@@H]1CCO[C@H]2Cn3cc(C(=O)NCc4ccc(F)cc4F)c(=O)c(O)c3C(=O)N12
Potency [1]: 23.5 µM (active)
Potency [2]: 23.5 µM (active)
viability (% of control) [3]: 92.8% (active)
Potency [5]: 20.9 µM (active)
Potency [6]: 26.4 µM (active)
Potency [9]: 26.4 µM (active)
Potency [13]: 23.5 µM (active)
Potency [15]: inactive
Potency [16]: 18.7 µM (active)
Potency [17]: 16.6 µM (active)

Clc1ccc(COC(Cn2ccnc2)c2ccc(Cl)cc2Cl)c(Cl)c1 (stereo unspecified)
Potency [1]: 23.5 µM (active)
Potency [2]: 18.7 µM (active)
Potency [3]: 20.9 µM (active)
Potency [5]: 26.4 µM (active)
Potency [18]: 18.7 µM (active)
Potency [8]: 18.7 µM (active)
Potency [10]: 18.7 µM (active)
Potency [13]: 20.9 µM (active)
Potency [16]: 23.5 µM (active)

COc1cc(Cl)cn2c(-c3cccc(NC4CNC4)n3)cnc12
Potency [1]: 16.6 µM (active)
Potency [2]: 20.9 µM (active)
Potency [19]: 9.35 µM (active)
Potency [5]: 13.2 µM (active)
Potency [8]: 2.96 µM (active)
Potency [9]: 11.8 µM (active)
Potency [10]: 14.8 µM (active)
Potency [11]: 20.9 µM (active)
Potency [13]: 14.8 µM (active)
Potency [14]: inactive
Potency [15]: inactive

Cc1[nH]c(C=C2C(=O)Nc3ccc(S(=O)(=O)N(C)c4cccc(Cl)c4)cc32)c(C)c1C(=O)N1CCN(C)CC1
Potency [1]: 23.5 µM (active)
Potency [2]: 23.5 µM (active)
Potency [4]: 20900 nM (active)
Potency [19]: 18.7 µM (active)
Potency [7]: 23.5 µM (active)
Potency [8]: 9.35 µM (active)
Potency [9]: 11.8 µM (active)
Potency [10]: 13.2 µM (active)
Potency [11]: 11.8 µM (active)
Potency [12]: 16600 nM (active)
Potency [13]: 14.8 µM (active)
Potency [14]: 23.5 µM (active)
Potency [15]: 20.9 µM (active)
Potency [16]: 11.8 µM (active)
Potency [17]: 16.6 µM (active)

CC1(C)CC(=O)c2c(C(F)(F)F)nn(-c3ccc(C(N)=O)c(NC4CCC(O)CC4)c3)c2C1 (stereo unspecified)
Potency [1]: 0.118 µM (active)
Potency [2]: 0.118 µM (active)
Potency [4]: 105 nM (active)
Potency [5]: 0.118 µM (active)
Potency [18]: 0.105 µM (active)
Potency [6]: 0.187 µM (active)
Potency [12]: 118 nM (active)
Potency [15]: 0.166 µM (active)
Potency [16]: 0.0118 µM (active)
Potency [17]: 0.0372 µM (active)

Cc1cnc(CNC(=O)c2c(=O)c3ccc(N4CCCN(C)CC4)nc3n3c2sc2ccccc23)cn1
Potency [1]: 7.24 µM (active)
Potency [2]: 12.9 µM (active)
Potency [5]: 10.2 µM (active)
Potency [18]: inactive
Potency [6]: 5.75 µM (active)
Potency [7]: 1.82 µM (active)
Potency [8]: 5.12 µM (active)
Potency [9]: inactive
Potency [10]: inactive
Potency [12]: inactive
Potency [14]: 8.12 µM (active)
Potency [16]: inactive
Potency [17]: inactive

Cc1cnc(-c2cc(N3CCN(C(=O)CCS(C)(=O)=O)CC3)ncc2Cl)c(C)c1
Potency [1]: 18.7 µM (active)
Potency [2]: inactive
Potency [4]: inactive
Potency [5]: 2.96 µM (active)
viability [6]: 114%
Potency [7]: inactive
Potency [8]: 14.8 µM (active)
Potency [9]: 16.6 µM (active)
Potency [13]: inactive
Potency [14]: inactive
Potency [15]: inactive

CN1N=C(N)c2cn([C@@H]3O[C@H](COP(=O)(O)O)[C@@H](O)[C@@H]3O)c3ncnc1c23
Potency [1]: 5.9 µM (active)
Potency [2]: 0.833 µM (active)
Potency [4]: 833 nM (active)
Potency [19]: 2.09 µM (active)
Potency [5]: 0.296 µM (active)
Potency [18]: 0.469 µM (active)
Potency [6]: 1.32 µM (active)
Potency [7]: 5.26 µM (active)
Potency [11]: 0.0235 µM (active)
Potency [12]: 59 nM (active)
Potency [13]: 1.05 µM (active)
Potency [14]: 0.105 µM (active)
Potency [17]: 23.5 µM (active)

CN(C)CC[C@H](CSc1ccccc1)Nc1ccc(S(=O)(=O)NC(=O)c2ccc(N3CCN(Cc4ccccc4-c4ccc(Cl)cc4)CC3)cc2)cc1[N+](=O)[O-]
Potency [1]: 0.833 µM (active)
Potency [2]: 1.48 µM (active)
Potency [19]: 0.209 µM (active)
Potency [5]: 0.0469 µM (active)
Potency [18]: 10.5 µM (active)
Potency [6]: 18.7 µM (active)
Potency [7]: 14.8 µM (active)
Potency [10]: 2.64 µM (active)
Potency [11]: 1.18 µM (active)
Potency [12]: 1480 nM (active)
Potency [13]: 0.0526 µM (active)
Potency [14]: 4.18 µM (active)
Potency [15]: 16.6 µM (active)
Potency [17]: 1.87 µM (active)

NCc1c[nH]c(=S)n1[C@H]1CCc2c(F)cc(F)cc2C1
Potency [1]: 16.6 µM (active)
Potency [2]: 14.8 µM (active)
Potency [4]: 20900 nM (active)
Potency [5]: 9.35 µM (active)
Potency [18]: 18.7 µM (active)
Potency [8]: 18.7 µM (active)
Potency [9]: 9.35 µM (active)
Potency [10]: 3.32 µM (active)
Potency [12]: 16600 nM (active)
Potency [13]: 2.96 µM (active)
Potency [14]: 26.4 µM (active)
Potency [16]: 20.9 µM (active)
Potency [17]: 20.9 µM (active)
